The source of these data is PubChem BioAssay.

Test [1] relates to Wnt5a (protein binding on small-molecule microarray). Kind of test: Wnt5a binders on small-molecule microarray, primary screen, biophysical, 635/667 nm fluorescence (AID 1142).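 Note: fluorescence read at 667 nm with signal to noise per printed feature.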 The conditions noted are these: 635 nm fluorescence, higher = more signal.
Test [2] is described as follows: cell viability in Huh7 cells, primary screen, cytotoxicity control for HCV replication inhibitor project, CellTiter-Glo luminescence, basal, 48 h (AID 1143).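 Note: Huh7 hepatoma cells carrying a hepatitis C replication reporter with no stimulus; test concentration not given here.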 Particulars: Huh7 HCV replicon, higher = more signal, called active from +8 up or from −8 down. A general note: ATP-based viability assays read luminescence as a measure of living cells.
Test [3] in a line: P. aeruginosa biofilm formation inhibitors, primary screen, PAO1 strain, BacTiter-Glo luminescence, LB-PBS (AID 1144). The conditions noted are these: 12 h, higher = more signal.
Test [4] can be described thus: CREB reporter modulators without forskolin, primary screen, cell-based, PC12, CRE-LacZ reporter, unstimulated (AID 1145). Particulars: no forskolin, luminescence, 4.5 h, higher = more signal, called active from +8 up or from −8 down.
Test [5] can be described thus: CREB reporter modulators under forskolin, primary screen, cell-based, PC12, CRE-LacZ reporter, forskolin-stimulated (AID 1146).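 Note: PC12 cells with 6xCRE LacZ reporter stimulated by forskolin 10 µM; beta-galactosidase reporter signal reflecting CREB driven transcription.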 The conditions noted are these: luminescence, 4.5 h, higher = more signal, called active from +8 up or from −8 down.
Test [6] concerns the target Streptavidin (Streptomyces avidinii) (UniProt P22629). Kind of test: streptavidin binders on small-molecule microarray, primary screen, artefact control for SMM compound annotation, biophysical, 635/667 nm fluorescence (AID 1147).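 Note: signal reflects streptavidin binding to arrayed compounds as a control protein.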 The conditions noted are these: streptavidin binding, higher = more signal.
Test [7] is described as follows: small-molecule binders of probe aInhba, primary screen, biochemical, small-molecule microarray, 635/667 nm fluorescence (AID 1148).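 Note: score merges 667nm spot fluorescence with signal-to-noise for antibody binding to printed compounds.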 Particulars: higher = more signal.
In test [8] the target is Torsin-1A (Homo sapiens) (UniProt O14656). The test can be described thus: torsin A binders from cell lysate, primary screen, small-molecule microarray, wild-type, 635/667 nm (AID 1149). The conditions noted are these: COS7 hTOR1A-WT lysate, 635 nm fluorescence, higher = more signal.
Chain of Torsin-1A (Homo sapiens) (O14656 whole entry, looked up): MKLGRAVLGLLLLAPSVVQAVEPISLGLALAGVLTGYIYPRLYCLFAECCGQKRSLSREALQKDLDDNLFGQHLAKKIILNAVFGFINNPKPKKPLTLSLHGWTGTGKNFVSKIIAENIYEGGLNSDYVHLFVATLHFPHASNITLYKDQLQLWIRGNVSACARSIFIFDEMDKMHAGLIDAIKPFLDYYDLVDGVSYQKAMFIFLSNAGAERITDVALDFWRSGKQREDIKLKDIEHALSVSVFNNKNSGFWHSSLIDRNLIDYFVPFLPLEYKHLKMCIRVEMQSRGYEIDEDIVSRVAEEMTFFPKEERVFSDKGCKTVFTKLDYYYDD
For test [9] the target is unchanged. The test can be described thus: small-molecule binders of mutant TOR1A in lysate, primary screen, cell lysate, small-molecule microarray, COS7 lysate, 635/667 nm fluorescence (AID 1150).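 Note: score pools 667 nm emission and signal to noise measuring lysate protein binding.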 Particulars: COS7 hTOR1A mutant lysate, 635 nm fluorescence, higher = more signal.
In test [10] the test system is Sonic hedgehog protein (Shh). The test can be described thus: small-molecule binders of Shh protein, primary screen, biochemical, small-molecule microarray, 635/667 nm fluorescence (AID 1151).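 Note: Shh protein binding to compounds spotted on small-molecule microarray slides; score combines spot fluorescence intensity with signal-to-noise across triplicate slides.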 Particulars: small-molecule microarray binding, 635 nm fluorescence; higher = more signal.
A short description of test [11]: E. coli DRC41 culture turbidity changes, primary screen, E. coli filamentation inducer project, strain DRC41, OD650, 48 h (AID 1152).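 Note: E. coli MC1000 strain DRC41 lacking acrAB efflux pump and sulA.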 The conditions noted are these: E. coli DRC41 (acrAB sulA), higher = more signal, called active from +8 up or from −8 down.
A short description of test [12]: small-molecule binders of probe aLefty1, primary screen, biochemical, small-molecule microarray, 635/667 nm fluorescence (AID 1153).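 Note: score merges spot fluorescence with signal-to-noise ratio from the scanned slide images.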 The conditions noted are these: higher = more signal.
Test [13] in a line: PSAC antagonists in infected red cells, primary screen, cell-based, P. falciparum Indochina, OD700, 1 h (AID 1154). The conditions noted are these: P. falciparum Indochina infected RBC osmotic lysis, higher = more signal, called active from +8 up or from −8 down.
Test [14] in a line: PSAC antagonists in infected red cells, primary screen, cell-based, P. falciparum Indochina, OD700, 2 h (AID 1155).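 Note: lysis reports solute entry through the parasite surface anion channel PSAC; channel blockers reduce lysis of infected cells.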 The conditions noted are these: P. falciparum Indochina infected erythrocytes, osmotic lysis OD700; higher = more signal, called active from +8 up or from −8 down.
Test [15] in a line: osmotic lysis modulators in infected erythrocytes, primary screen, PSAC antagonist project, cell-based, P. falciparum Indochina, OD700, 3 h (AID 1156). The conditions noted are these: higher = more signal, called active from +8 up or from −8 down.
The nature of test [16]: PSAC antagonists in infected red cells, primary screen, cell-based, P. falciparum Indochina, OD700, 18 h (AID 1157). The conditions noted are these: P. falciparum Indochina infected erythrocytes, osmotic lysis OD700, 18 h; higher = more signal, called active from +8 up or from −8 down.
A short description of test [17]: modulators of S6 phosphorylation in cells, primary screen, cell-based, A549, cytoblot, luminescence, serum-stimulated (AID 1158).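 Note: serum-stimulated A549 lung adenocarcinoma cells; signal is phosphorylated S6 detected by cytoblot immunostaining with HRP secondary.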 Particulars: A549 phospho-S6 cytoblot, 5 h, higher = more signal.
The target in test [18] is NADPH oxidase 2 (Homo sapiens) (UniProt P04839). The test can be described thus: NOX2-dependent H2O2 signal modulators, primary screen, NOX inhibitor project, cell-based, HEK293-NOX2, PMA-stimulated, Amplex Red fluorescence (AID 1159). Note: test concentration not given here. Particulars: 45 min, higher = more signal, called active from +8 up or from −8 down.
Chain of NADPH oxidase 2 (Homo sapiens) (P04839 whole entry, looked up): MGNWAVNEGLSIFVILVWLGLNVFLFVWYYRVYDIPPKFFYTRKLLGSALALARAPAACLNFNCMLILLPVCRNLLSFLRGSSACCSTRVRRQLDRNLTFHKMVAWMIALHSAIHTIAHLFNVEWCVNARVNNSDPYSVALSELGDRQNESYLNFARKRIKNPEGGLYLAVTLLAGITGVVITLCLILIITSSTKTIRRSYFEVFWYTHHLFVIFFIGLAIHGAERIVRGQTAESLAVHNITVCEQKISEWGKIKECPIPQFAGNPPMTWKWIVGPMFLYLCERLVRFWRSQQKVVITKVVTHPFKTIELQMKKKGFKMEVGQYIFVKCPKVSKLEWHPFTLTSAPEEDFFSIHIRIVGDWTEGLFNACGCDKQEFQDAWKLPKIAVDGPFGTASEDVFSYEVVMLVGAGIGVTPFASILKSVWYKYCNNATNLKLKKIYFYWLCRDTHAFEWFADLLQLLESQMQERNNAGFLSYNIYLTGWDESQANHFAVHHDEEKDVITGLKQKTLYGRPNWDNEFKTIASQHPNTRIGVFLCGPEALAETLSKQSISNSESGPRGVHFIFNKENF
The target of test [19] is NADPH oxidase 4 (Homo sapiens) (UniProt Q9NPH5). Kind of test: NOX4-dependent H2O2 signal modulators, primary screen, NOX inhibitor project, cell-based, HEK293-NOX4, tetracycline-induced, Amplex Red fluorescence (AID 1160). Particulars: 45 min, higher = more signal, called active from +8 up or from −8 down.
Chain of NADPH oxidase 4 (Homo sapiens) (Q9NPH5 whole entry, looked up): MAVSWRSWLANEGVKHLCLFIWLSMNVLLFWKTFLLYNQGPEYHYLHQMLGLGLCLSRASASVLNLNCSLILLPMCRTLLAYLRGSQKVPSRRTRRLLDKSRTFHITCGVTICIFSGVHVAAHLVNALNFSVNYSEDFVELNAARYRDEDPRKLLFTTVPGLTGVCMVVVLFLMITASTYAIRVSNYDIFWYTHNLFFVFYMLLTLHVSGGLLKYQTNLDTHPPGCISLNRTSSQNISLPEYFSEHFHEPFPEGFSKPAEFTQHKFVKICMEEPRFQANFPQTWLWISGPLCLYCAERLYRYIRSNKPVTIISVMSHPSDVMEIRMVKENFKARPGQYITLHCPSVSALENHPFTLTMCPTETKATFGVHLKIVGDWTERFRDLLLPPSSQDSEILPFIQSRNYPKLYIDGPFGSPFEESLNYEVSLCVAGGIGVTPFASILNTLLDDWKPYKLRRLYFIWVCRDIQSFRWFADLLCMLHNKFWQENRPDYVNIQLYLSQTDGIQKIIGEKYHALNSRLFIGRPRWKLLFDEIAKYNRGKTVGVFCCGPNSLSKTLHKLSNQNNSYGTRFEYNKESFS
The target of test [20] is NADPH oxidase 5 (Homo sapiens) (UniProt Q96PH1). Kind of test: NOX5-dependent H2O2 signal modulators, primary screen, NOX inhibitor project, cell-based, HEK293-NOX5, Amplex Red fluorescence (AID 1161). Particulars: HEK293-NOX5, ionomycin, 45 min, higher = more signal.
Chain of NADPH oxidase 5 (Homo sapiens) (Q96PH1 whole entry, looked up): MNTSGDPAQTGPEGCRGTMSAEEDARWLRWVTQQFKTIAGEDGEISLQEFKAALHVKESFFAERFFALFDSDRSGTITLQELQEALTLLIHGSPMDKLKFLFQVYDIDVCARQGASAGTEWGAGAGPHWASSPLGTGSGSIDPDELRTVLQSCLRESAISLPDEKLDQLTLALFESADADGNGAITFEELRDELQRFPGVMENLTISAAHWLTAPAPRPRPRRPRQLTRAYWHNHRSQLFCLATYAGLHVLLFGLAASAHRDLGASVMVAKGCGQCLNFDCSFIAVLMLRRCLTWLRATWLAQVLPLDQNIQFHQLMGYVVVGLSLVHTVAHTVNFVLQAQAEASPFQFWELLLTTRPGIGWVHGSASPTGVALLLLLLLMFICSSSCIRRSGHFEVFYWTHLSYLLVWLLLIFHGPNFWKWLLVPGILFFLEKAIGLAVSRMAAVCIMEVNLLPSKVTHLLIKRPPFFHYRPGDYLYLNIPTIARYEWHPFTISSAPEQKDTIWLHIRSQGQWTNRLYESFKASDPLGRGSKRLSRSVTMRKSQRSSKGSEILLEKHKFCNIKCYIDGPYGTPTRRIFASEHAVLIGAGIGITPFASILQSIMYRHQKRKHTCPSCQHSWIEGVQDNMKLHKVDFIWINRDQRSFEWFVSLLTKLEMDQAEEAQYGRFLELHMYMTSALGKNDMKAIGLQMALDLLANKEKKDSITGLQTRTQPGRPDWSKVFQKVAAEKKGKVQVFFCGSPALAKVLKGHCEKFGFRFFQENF

Molecules are shown by their SMILES. Calls of active or inactive are those of the source. Unless noted, the rule behind the calls is not given here.

Chain of Streptavidin (Streptomyces avidinii) (P22629 whole entry, looked up): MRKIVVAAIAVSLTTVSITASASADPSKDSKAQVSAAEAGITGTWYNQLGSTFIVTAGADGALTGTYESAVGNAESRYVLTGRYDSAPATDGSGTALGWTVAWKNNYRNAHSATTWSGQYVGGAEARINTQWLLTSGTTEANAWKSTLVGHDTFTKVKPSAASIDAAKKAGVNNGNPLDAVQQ

As for `COCCOC(=O)N1C(=O)[C@@]2(c3cc(C#CCC(C(=O)OC)C(=O)OC)ccc31)[C@H](C(=O)Nc1nc3ccccc3s1)[C@H]1C(=O)O[C@H](c3ccccc3)[C@H](c3ccccc3)N1[C@@H]2c1ccc(OCCO)cc1`, the composite z-score in test [1] worked out at 0.555; in [6], 0.532; in test [7], 0.79; in test [8] it was 1.07; in [9], 0.596; in test [10], 2.23. Moreover, the composite z-score in [12] was found to be 0.529. In addition, the z-score is -0.835 (inactive) in test [2]; -0.00208 (inactive) in test [3]; 1.71 (inactive) in test [4]; 0.323 (inactive) in test [5]; 0.836 (inactive) in test [11]; 5.5 (inactive) in [13]. The z-score in test [14] is 1.77 (inactive); in [15], 0.832 (inactive); in [16], 1.39 (inactive); in test [17], -0.265; in test [18] it was 1.75 (inactive); in [19] it was 1.03 (inactive). In test [20], this molecule had a z-score of 1.33.

On to `CCOC(=O)C[C@H]1[C@H](OC(=O)c2cc3ccccc3oc2=O)[C@@H](NC(=O)CC(C)C)c2cc(OCCCO)ccc2N1C(=O)Cc1ccc(OC)cc1`, for which the composite z-score in [1] is 0.221; in test [6], 0.0665; in test [7] it was -0.128; in test [8], -0.0652; in [9], 0.304; in test [10], 0.97. This molecule also registered a composite z-score in [12] of -0.193. Also, the z-score in test [2] is -0.387 (inactive); in test [3] it was 1.19 (inactive); in test [4], 1.02 (inactive); in test [5] it was -0.505 (inactive); in test [11], -0.752 (inactive); in [13], 5.95 (inactive). The z-score in test [14] is 0.711 (inactive); in test [15], 0.863 (inactive); in [16], 0.5 (inactive); in test [17], -0.0561; in [18] it was 0.166 (inactive); in test [19], 0.381 (inactive). Besides, in test [20], the z-score worked out at 1.38.

`CCCC=C(CCC)[C@@H](NC(=O)c1ccc(C(F)(F)F)cc1)c1ccc(C(F)(F)F)cc1`: the composite z-score in test [1] was 0.63; in test [6], 0.48; in test [7], 0.207; in [8], 0.342; in test [9], 0.587; in test [10], -0.605. This molecule gave a composite z-score in test [12] of 0.792. The z-score in [2] was -2.78 (inactive); in [3] it was 0.429 (inactive); in test [4], 0.779 (inactive); in [5], 0.34 (inactive); in test [11] it was -1.35 (inactive); in [13], 1.23 (inactive). The z-score in test [14] is 0.588 (inactive); in test [15] it was -0.957 (inactive); in [16], 1.25 (inactive); in test [17] it was -0.523; in test [18], -0.0499 (inactive); in test [19], -0.414 (inactive). For the same molecule, the z-score in test [20] was found to be 2.97.

For the molecule `C=CCC(OC(C)=O)[C@@H]1[C@@H](N(Cc2ccc(-c3ccccc3)cc2)C(=O)c2cccc3ccccc23)c2cc(OCCCO)ccc2N1C(=O)Cc1ccc(OC)cc1` (stereo not given in full), the composite z-score in [1] was 0.0948; in [6] it was 0.0251; in [7], -0.0346; in [8], -0.476; in [9], 0.127; in [10], 0.586. The molecule also showed a composite z-score in test [12] of 0.568. Also, the z-score in [2] is -1.62 (inactive); in test [3], 0.0108 (inactive); in test [4], 0.498 (inactive); in test [5], -0.117 (inactive); in [11], -1.17 (inactive); in test [13], 0.53 (inactive). Also, the z-score in test [14] is 0.525 (inactive); in test [15] it was 0.375 (inactive); in [16] it was 0.211 (inactive); in [17] it was -0.0451; in test [18], -0.248 (inactive); in test [19] it was -0.0822 (inactive). For the same molecule, the z-score in [20] was -2.28.
